PubChem BioAssay
Calls of active or inactive are those of the source. Unless noted, how the calls were made is not given here.

Assays:
[1] = HepG2 liver cancer cell viability effects, profiling panel, resazurin fluorescence, 24 h, PK04 Diversity Set (AID 1172); details: higher = more signal; further: test concentration not given here
[2] = basal S. cerevisiae growth modulation, no modifier, primary screen, OD600, strain BY4716, 24 h, basal condition (AID 1173); details: OD600, 24 h, higher = more signal, called active from +8 up or from −8 down
[3] = MM1S myeloma cell viability, profiling panel, resazurin fluorescence, basal, 24 h, PK04 Diversity Set (AID 1174); details: higher = more signal, called active from +8 up or from −8 down;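 further: MM1S multiple myeloma cell line; test concentration not given here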
[4] = molecular target: Dihydroorotate dehydrogenase (quinone), mitochondrial (Plasmodium falciparum (isolate 3D7)) (UniProt Q08210); assay: PfDHODH enzyme inhibitors, primary screen, biochemical, C-terminal His tag, absorbance 600 nm (AID 1175); details: DCIP absorbance 600 nm, higher = more signal, called active from +8 up or from −8 down;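 further: recombinant parasite enzyme with a five histidine tag at its C terminus; test concentration not given here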
[5] = P. aeruginosa biofilm formation inhibitors, primary screen, strain PAO1, LB-PBS medium, absorbance 600 nm (AID 1176); further: test concentration not given here; details: P. aeruginosa PAO1 growth/biofilm, A600, 12 h; higher = more signal
[6] = S. cerevisiae RM11-1a growth modifiers, primary screen, strain RM11-1a, OD600, basal, 24 h (AID 1177); details: OD600, 24 h, higher = more signal, called active from +8 up or from −8 down;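 further: cultures grown under basal conditions with no added stressor; test concentration not given here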
[7] = E. coli acrAB mutant growth effects, primary screen, E. coli filamentation inducers, strain DRC39, OD650, 24 h (AID 1178); details: higher = more signal, called active from +8 up or from −8 down;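 further: growth measured as culture turbidity by optical density at 650 nm; test concentration not given here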
[8] = E. coli acrAB mutant growth effects, primary screen, E. coli filamentation inducers, strain DRC39, OD650, 48 h (AID 1179);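 further: screen aims at cell division blockers that make cells filament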; details: E. coli DRC39 delta-acrAB growth, higher = more signal, called active from +8 up or from −8 down
[9] = RPMI8226 myeloma cell viability, profiling panel, resazurin fluorescence, basal, 24 h, PK04 Diversity Set (AID 1180); details: higher = more signal;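 further: RPMI8826 multiple myeloma cell line at 5000 cells per well; test concentration not given here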
[10] = molecular target: E3 ubiquitin-protein ligase XIAP (Homo sapiens) (UniProt P98170); assay: XIAP binders, primary screen, biophysical, small-molecule microarray, fluorescence 635 nm (AID 1181); details: small-molecule microarray binding, higher = more signal;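 further: score merges 667 nm emission and signal to noise over triplicate slides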
E3 ubiquitin-protein ligase XIAP (Homo sapiens), sequence (P98170 whole entry, looked up): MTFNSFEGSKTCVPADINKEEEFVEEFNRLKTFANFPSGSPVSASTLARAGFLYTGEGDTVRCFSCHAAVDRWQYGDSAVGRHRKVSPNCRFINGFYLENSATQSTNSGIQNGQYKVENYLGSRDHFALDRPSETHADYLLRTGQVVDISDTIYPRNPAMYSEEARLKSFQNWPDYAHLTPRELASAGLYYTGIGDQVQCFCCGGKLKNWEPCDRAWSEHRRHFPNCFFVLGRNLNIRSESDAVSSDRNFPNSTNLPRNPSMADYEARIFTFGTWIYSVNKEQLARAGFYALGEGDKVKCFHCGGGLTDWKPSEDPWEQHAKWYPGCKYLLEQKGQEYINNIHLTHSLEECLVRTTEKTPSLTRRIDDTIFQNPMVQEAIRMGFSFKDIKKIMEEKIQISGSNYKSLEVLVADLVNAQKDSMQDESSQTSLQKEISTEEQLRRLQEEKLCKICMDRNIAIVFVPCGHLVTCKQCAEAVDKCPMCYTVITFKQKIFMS

Dihydroorotate dehydrogenase (quinone), mitochondrial (Plasmodium falciparum (isolate 3D7)), sequence (Q08210 whole entry, looked up): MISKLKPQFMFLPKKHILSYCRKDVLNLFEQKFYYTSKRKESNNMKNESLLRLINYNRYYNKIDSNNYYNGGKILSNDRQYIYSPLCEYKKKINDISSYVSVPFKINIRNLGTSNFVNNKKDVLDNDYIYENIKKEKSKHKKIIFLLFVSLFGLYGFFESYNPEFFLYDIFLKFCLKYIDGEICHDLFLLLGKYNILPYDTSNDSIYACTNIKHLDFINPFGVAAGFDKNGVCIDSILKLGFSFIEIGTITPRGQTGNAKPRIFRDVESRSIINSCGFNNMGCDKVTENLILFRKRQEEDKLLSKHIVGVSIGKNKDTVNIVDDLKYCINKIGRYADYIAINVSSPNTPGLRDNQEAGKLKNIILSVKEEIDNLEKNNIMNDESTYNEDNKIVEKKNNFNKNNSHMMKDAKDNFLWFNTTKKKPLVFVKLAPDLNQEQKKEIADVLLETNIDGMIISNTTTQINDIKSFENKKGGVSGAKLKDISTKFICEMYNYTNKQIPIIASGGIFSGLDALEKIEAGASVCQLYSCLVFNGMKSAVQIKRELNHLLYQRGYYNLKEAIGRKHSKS

Row | Compound | z-score [1] | z-score [2] | z-score [3] | composite z-score [4] | z-score [5] | z-score [6] | z-score [7] | z-score [8] | z-score [9] | composite z-score [10]
1 | CO[C@H]1COC(=O)[C@@H]2CCCN2C(=O)CC=C[C@@H](C)[C@H](OC)COC(=O)CC=C[C@@H]1C | 0.233 | -1.16 (inactive) | 0.89 (inactive) | -0.652 (inactive) | 0.696 (inactive) | -2.08 (inactive) | 1.04 (inactive) | 0.375 (inactive) | -0.395 | -0.137
2 | CN1C(=O)C2C=CC(C(O)c3ccc(I)cc3)N(NC(=O)OC(C)(C)C)C2C1=O (stereo not given) | -1.11 | 0.9 (inactive) | -0.694 (inactive) | 0.0247 (inactive) | 0.53 (inactive) | 0.983 (inactive) | -0.446 (inactive) | -0.18 (inactive) | -0.639 | 0.308
3 | CC(C)CON=C1[C@H]2CCn3c(=O)n(-c4ccccc4)c(=O)n3[C@H]2[C@H](O)[C@@H]2O[C@H]12 | -0.771 | -0.813 (inactive) | -1.21 (inactive) | -0.422 (inactive) | -0.225 (inactive) | 0.0254 (inactive) | 0.276 (inactive) | 0.596 (inactive) | -0.822 | -0.032
4 | C[C@H]1CC[C@@H](C(=O)O)N[C@@H]1c1ccc(C#CCN(C)C)cc1 | 0.378 | -1.07 (inactive) | 0.584 (inactive) | 0.666 (inactive) | -0.458 (inactive) | -0.191 (inactive) | 0.554 (inactive) | 0.15 (inactive) | 0.22 | 0.256
5 | CC1CC/C=C\[C@H]2OC34C=CCN(Cn5nnc6ccccc65)C(=O)[C@H]3N(CCO)C(=O)[C@@H]4C2C(=O)O1 (stereo not given in full) | 0.831 | -0.895 (inactive) | 0.869 (inactive) | -0.895 (inactive) | 0.773 (inactive) | -0.943 (inactive) | 0.673 (inactive) | -0.108 (inactive) | 1.04 | 0.235
6 | CC(CCN1CCc2nc(-c3ccccc3)c(-c3ccccc3)cc2C1)=NOC(C)CN1CCCCc2nc(C)c(C)cc21 (stereo not given) | -0.0429 | -2.52 (inactive) | -1.07 (inactive) | 0.187 (inactive) | 0.347 (inactive) | -0.609 (inactive) | 0.789 (inactive) | -0.702 (inactive) | -0.747 | -0.0651
7 | CO[C@H]1COC(=O)[C@@H]2CCCN2C(=O)[C@@H](C)COC(=O)CC=C[C@@H]1C | 0.264 | -0.0361 (inactive) | 0.285 (inactive) | -1.95 (inactive) | -0.725 (inactive) | 0.023 (inactive) | 0.488 (inactive) | 0.362 (inactive) | 0.0409 | 0.285
8 | CC(=O)OC[C@H]1O[C@H](C#CCCCc2ccccc2)C=C[C@@H]1OC(C)=O | -0.22 | -2.31 (inactive) | -4.16 (inactive) | -0.791 (inactive) | -0.0569 (inactive) | 0.291 (inactive) | 0.387 (inactive) | -0.0416 (inactive) | -2.47 | 0.072
9 | O=C(NN=C1C[C@@H](O)[C@@H](O)[C@@H]2[C@@H]3C(=O)N(c4ccc(F)cc4F)C(=O)[C@@H]3CC[C@@H]12)OCc1ccccc1 | 0.801 | 0.207 (inactive) | 0.442 (inactive) | -0.192 (inactive) | -1.09 (inactive) | 1.01 (inactive) | 0.502 (inactive) | 0.873 (inactive) | 0.508 | -0.27
10 | CCCCCCc1nc(CCCc2cc3c(c(CCCCCC)n2)[Si](C(C)C)(C(C)C)O[C@H]3c2ccccc2)cc2c1[Si](C(C)C)(C(C)C)O[C@H]2c1ccccc1 | 0.0054 | 1.33 (inactive) | -0.582 (inactive) | -0.347 (inactive) | 0.0793 (inactive) | -0.879 (inactive) | -0.631 (inactive) | -0.981 (inactive) | -0.465 | -0.117
11 | C=CC[C@@H]1C=C[C@H](ON=C(C)CCN2CCc3nc(CC)c(CC)cc3C2)[C@@H](CO)O1 | -0.127 | -0.392 (inactive) | -0.439 (inactive) | -1.29 (inactive) | -0.0417 (inactive) | 0.189 (inactive) | 0.0116 (inactive) | 0.138 (inactive) | -0.639 | 0.0178
12 | COc1cccc([C@@H]2Oc3ccc(Br)cc3C(=O)[C@H]2O)c1 | -0.41 | -14.5 (active) | -1.99 (inactive) | -0.071 (inactive) | -0.0782 (inactive) | -0.361 (inactive) | 0.255 (inactive) | 0.139 (inactive) | -1.02 | -0.391
13 | C[C@@H]1C=CCC(=O)OC[C@H](C)C(=O)N[C@@H](C)C(=O)OC1 | 0.29 | 0.128 (inactive) | 0.617 (inactive) | 0.474 (inactive) | -0.537 (inactive) | 0.317 (inactive) | 0.6 (inactive) | 0.879 (inactive) | 0.361 | -0.113
14 | CC[C@@H](c1ccccc1)n1c(=O)n2n(c1=O)[C@H]1[C@H](O)[C@@H]3O[C@@H]3C(=NOCC=C(C)CCC=C(C)C)[C@H]1CC2 | -0.301 | 0.11 (inactive) | -0.16 (inactive) | 0.0031 (inactive) | -0.261 (inactive) | 1.01 (inactive) | -0.271 (inactive) | -1.98 (inactive) | -0.451 | -0.141
15 | CCCNC(=O)OC[C@H]1O[C@H](CCON=C[C@@H](OC)[C@H](C)C=CCC(=O)OC)C=C[C@@H]1Oc1ccc(OC)cc1 | 0.173 | 0.746 (inactive) | 0.345 (inactive) | 0.329 (inactive) | -0.537 (inactive) | 0.198 (inactive) | 0.356 (inactive) | 0.138 (inactive) | 1.95 | -0.0361
16 | O=C1[C@H]2[C@H]3[C@H](O)[C@H](O)CC(=NOC[C@@H](O)COCc4ccco4)[C@@H]3CC[C@H]2C(=O)N1c1ccc(F)cc1F | 0.883 | -0.374 (inactive) | 0.995 (inactive) | -0.564 (inactive) | -1.45 (inactive) | -0.247 (inactive) | 0.0718 (inactive) | 0.264 (inactive) | 1.15 | -0.37
17 | CCN1C(=O)[C@H]2[C@H]3[C@H](O)[C@H](O)CC(=NO[C@@H]4O[C@H](CO)[C@@H](O)[C@H](O)[C@H]4O)[C@@H]3CC[C@H]2C1=O | -0.59 | -0.369 (inactive) | -0.596 (inactive) | -0.794 (inactive) | -0.343 (inactive) | -0.654 (inactive) | 0.226 (inactive) | 0.117 (inactive) | -0.922 | 0.0623
18 | CC(C)N1CC=CC23O[C@@H]4C=CCCOC(=O)C4[C@H]2C(=O)N(CCCCCCO)[C@@H]3C1=O (stereo not given in full) | 0.973 | 0.948 (inactive) | 0.98 (inactive) | -0.0439 (inactive) | 0.109 (inactive) | 0.638 (inactive) | 0.66 (inactive) | 0.541 (inactive) | 0.937 | 0.694
19 | CC(C)=CCCC(C)=CCON=C1[C@H]2CCn3c(=O)n(C)c(=O)n3[C@H]2[C@H](O)[C@@H]2O[C@H]12 | -0.653 | -0.777 (inactive) | -2.63 (inactive) | -0.251 (inactive) | -0.543 (inactive) | 0.199 (inactive) | 0.119 (inactive) | 0.214 (inactive) | -0.88 | 0.153
20 | CCCC[C@@H]1C[C@H]1[C@@H](NS(=O)(=O)c1cccc2cccnc12)c1ccc(-c2ccccc2)cc1 | -0.279 | 0.444 (inactive) | -0.251 (inactive) | -0.151 (inactive) | 0.411 (inactive) | 0.269 (inactive) | -0.366 (inactive) | -0.166 (inactive) | -0.611 | -0.0559
21 | CN1C(=O)C2C=CC(C(O)C(c3ccccc3)c3ccccc3)N(NC(=O)OC(C)(C)C)C2C1=O (stereo not given) | -0.889 | -4.58 (inactive) | -0.861 (inactive) | -1.08 (inactive) | 0.791 (inactive) | 0.225 (inactive) | -0.963 (inactive) | -0.577 (inactive) | -0.962 | 0.497
22 | C=C(CCCC)C(=O)CC[C@@H](OC(C)=O)c1cccc(OCCO)c1 | -0.749 | -17.8 (active) | -1.01 (inactive) | -3.64 (inactive) | 0.367 (inactive) | -19.2 (active) | -0.55 (inactive) | -0.528 (inactive) | -1.07 | 0.136
23 | COc1ccc([Si](C)(C)[C@H]2[C@H](CCO)O[C@@]3(C(=O)N(Cc4cccc(NC(=O)[C@H](C)O)c4)c4ccccc43)[C@@H]2C)cc1 | -5.76 | -0.321 (inactive) | -9.08 (active) | 1.35 (inactive) | 1.19 (inactive) | 4.03 (inactive) | 1.7 (inactive) | 1.14 (inactive) | -6.16 | 0.131
